Results published in PubChem BioAssay (Tox21).
A number with no mark means an inactive call. Results filed as inconclusive are left out. Entries that show only a call come without a potency. Active and inactive are the calls of the source. Unless noted, calls follow the shape of the dose curve; as a rule, active = well fitted curve in the direction sought with a large enough effect in the repeat runs; inconclusive = weak or mixed curves; inactive = no such curve, though single readings can be large; an effect the other way counts as inactive or inconclusive.

Legend:
[1] = qHTS assay to identify small molecule agonists of the estrogen receptor alpha (ER-alpha) signaling pathway in the presence of an antagonist - cell viability counter screen (AID 1259386);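 also: cells exposed to compounds for 22 h at 37 °C before the viability read; nearly all actives have a fitted effect of over 30% in size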; also: potency is read from the fitted curve at half-maximal effect
Summary of the method: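 Steps: 5-day stripped-FBS culture; seed and incubate 24hr; add ICI-182,780 (10.0nM final); pin 15-point compound titration; incubate 22hr at 37C; add CellTiter-Fluor at 21hr; read fluorescence.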

[2] = biological target: Progesterone receptor (Homo sapiens) (UniProt P06401); test: qHTS assay to identify small molecule agonists of the progesterone receptor (PR) signaling pathway (AID 1346784; calls by dose curve; also: nearly all actives have a fitted effect of over 30% in size)
Progesterone receptor (Homo sapiens), sequence (P06401 whole entry, looked up): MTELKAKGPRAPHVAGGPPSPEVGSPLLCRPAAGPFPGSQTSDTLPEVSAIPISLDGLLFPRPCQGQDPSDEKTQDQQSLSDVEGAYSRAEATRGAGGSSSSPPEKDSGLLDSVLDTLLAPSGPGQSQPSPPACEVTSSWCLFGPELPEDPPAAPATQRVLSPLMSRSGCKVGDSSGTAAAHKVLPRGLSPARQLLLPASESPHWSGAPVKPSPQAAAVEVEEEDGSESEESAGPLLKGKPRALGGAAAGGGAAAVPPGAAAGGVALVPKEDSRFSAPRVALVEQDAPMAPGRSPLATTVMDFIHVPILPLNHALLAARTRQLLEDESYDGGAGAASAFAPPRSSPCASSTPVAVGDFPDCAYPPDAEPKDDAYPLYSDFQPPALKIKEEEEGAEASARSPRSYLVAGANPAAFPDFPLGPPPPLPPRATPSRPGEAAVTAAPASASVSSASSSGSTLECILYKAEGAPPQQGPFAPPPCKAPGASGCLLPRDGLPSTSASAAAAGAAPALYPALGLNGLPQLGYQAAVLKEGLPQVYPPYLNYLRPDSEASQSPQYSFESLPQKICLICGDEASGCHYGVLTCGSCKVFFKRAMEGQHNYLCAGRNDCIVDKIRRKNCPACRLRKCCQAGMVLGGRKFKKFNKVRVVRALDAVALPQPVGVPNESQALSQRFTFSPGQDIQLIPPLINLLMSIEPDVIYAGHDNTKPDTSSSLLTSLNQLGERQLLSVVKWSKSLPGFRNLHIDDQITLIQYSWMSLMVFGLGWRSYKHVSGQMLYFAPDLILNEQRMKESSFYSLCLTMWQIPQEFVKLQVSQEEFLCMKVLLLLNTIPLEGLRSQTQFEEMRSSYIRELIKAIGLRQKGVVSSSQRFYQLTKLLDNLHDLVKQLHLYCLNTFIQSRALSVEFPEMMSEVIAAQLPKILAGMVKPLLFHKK
Summary of the method: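 Reporter assay, GripTite PR-UAS-bla HEK 293T cells: 16 hr exposure to DMSO-dissolved compounds at 37C, 5% CO2, in steroid-depleted (2% charcoal-stripped FBS) medium; beta-lactamase measured by FRET fluorescence.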

[3] = qHTS assay to identify small molecule antagonists of the progesterone receptor (PR) signaling pathway - cell viability counter screen (AID 1346798); also: series mostly up to about 92 µM; nearly all actives have a fitted effect of over 50% in size
Summary of the method: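 In the same plates used for the beta-lactamase readout, cell viability of compound- and R5020-treated PR-UAS-bla HEK293T cells (16 hr, 37C) was assessed by CellTiter-Glo luminescence.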

[4] = qHTS assay to identify small molecule agonists of the progesterone receptor (PR) signaling pathway - cell viability counter screen (AID 1346799; calls by dose curve; also: nearly all actives have a fitted effect of over 45% in size)
Summary of the method: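 Multiplexed viability read: CellTiter-Glo luminescence, 30 min RT, following LiveBLAzer FRET measurement on PR-UAS-bla HEK293T cells exposed to compounds 16 hr.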

[5] = qHTS assay to identify small molecule antagonists of the TGF-beta/Smad signaling pathway - cell viability counter screen (AID 1346824); also: nearly all actives have a fitted effect of over 50% in size
Summary of the method: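 SBE-bla HEK 293T cells, incubated overnight, then compound plus 0.25 ng/mL TGF-beta1 (stock added) for 5 hr at 37 C. Viability was read in the same wells by CellTiter-Glo luminescence after 30 min at room temperature.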

[6] = qHTS assay to identify small molecule agonists of the TGF-beta/Smad signaling pathway - cell viability counter screen (AID 1346829); also: top concentration of the series differs between compounds; nearly all actives have a fitted effect of over 45% in size
Summary of the method: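 Cytotoxicity counter screen: CellTiter-Glo luminescence (30 min, room temperature) measured in the SBE-bla HEK 293T reporter wells after 5 hr compound treatment at 37 C and the 2 hr substrate step.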

[7] = qHTS assay to identify small molecule agonists of the TGF-beta/Smad signaling pathway (AID 1346859; active = well fitted activation curve with a large enough effect in the signal ratio in the repeat runs, not every such curve was filed as active; the % refers to the signal ratio; also: series mostly up to about 77 µM)
Summary of the method: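 Screening used HEK 293T SBE-bla cells at 4,000/well. Test agents: 5 hr, 37 C. Detection: FRET substrate, 2 hr RT, then excitation 405 nm with emissions at 460 and 530 nm.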

[8] = biological target: Thyrotropin-releasing hormone receptor (Homo sapiens) (UniProt P34981); test: qHTS assay to identify small molecule antagonists of the thyrotropin-releasing hormone receptor (TRHR) signaling pathway (AID 1346877; active = well fitted inhibition curve with a large enough effect in the repeat runs, not every such curve was filed as active; also: series mostly up to about 51 µM)
Thyrotropin-releasing hormone receptor (Homo sapiens), sequence (P34981 whole entry, looked up): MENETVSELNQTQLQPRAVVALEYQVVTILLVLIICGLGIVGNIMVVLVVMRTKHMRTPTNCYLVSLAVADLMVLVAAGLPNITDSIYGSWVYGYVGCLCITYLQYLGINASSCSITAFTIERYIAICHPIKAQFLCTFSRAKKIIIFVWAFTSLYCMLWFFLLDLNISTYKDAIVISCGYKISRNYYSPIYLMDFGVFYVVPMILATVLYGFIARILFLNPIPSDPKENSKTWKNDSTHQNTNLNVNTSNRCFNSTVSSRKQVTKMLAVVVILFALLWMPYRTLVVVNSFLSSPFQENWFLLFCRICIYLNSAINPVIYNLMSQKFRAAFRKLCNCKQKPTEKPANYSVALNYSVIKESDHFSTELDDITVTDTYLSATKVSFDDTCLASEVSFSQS
Summary of the method: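 Human TRHR in HEK293 cells; inhibition of the intracellular calcium rise triggered by 1 nM TRH was followed by fluorescence over 3 min. Compounds were run at 15 concentrations, three replicates each.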

[9] = biological target: Thyrotropin-releasing hormone receptor (Homo sapiens) (UniProt P34981); test: qHTS assay to identify small molecule agonists of the thyrotropin-releasing hormone receptor (TRHR) signaling pathway (AID 1346891; calls by dose curve; also: series mostly up to about 58 µM)
Summary of the method: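 Readout was intracellular calcium fluorescence in TRHR-Hek293 cells. Cells were incubated 18 h, dye-loaded 2 h at 37 °C, and treated with compound in agonist mode.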

[10] = Human pregnane X receptor (PXR) small molecule agonists, qHTS cell viability counter screen (AID 1346977); also: nearly all actives have a fitted effect of over 50% in size; also: potency is read from the fitted curve at half-maximal effect
Summary of the method: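 In each well, the PXR reporter HepG2 line was checked for viability: CellTiter-Fluor reagent added 23hr post-dosing, fluorescence read after 1hr incubation at 37C.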

[11] = Caspase-3/7 induction in HepG2 cells by small molecules, qHTS assay (AID 1346978); also: nearly all actives have a fitted effect of over 15% in size
Summary of the method: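 Wild-type HepG2 cells, 2,000/well, settled 5 hr at 37 C and 5% CO2, then compound-treated for 17 hr; caspase-3/7 activity read by luminescent Caspase-Glo 3/7 after 30 min at room temperature.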

[12] = Caspase-3/7 induction in CHO-K1 cells by small molecules, qHTS cell viability counter screen (AID 1346979); also: nearly all actives have a fitted effect of over 35% in size; also: potency is read from the fitted curve at half-maximal effect
Summary of the method: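 Following a 5hr settling period, CHO-K1 cells at 1,500 per well received DMSO-dissolved compounds. Cell viability was quantified 16hr later by CellTiter-Fluor fluorescence, measured after 1hr with reagent at 37C.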

[13] = biological target: Nuclear receptor subfamily 1 group I member 2 (Homo sapiens) (UniProt O75469); test: Human pregnane X receptor (PXR) small molecule agonists, qHTS assay (AID 1346982); also: nearly all actives have a fitted effect of over 35% in size; also: potency is read from the fitted curve at half-maximal effect
Nuclear receptor subfamily 1 group I member 2 (Homo sapiens), sequence (O75469 whole entry, looked up): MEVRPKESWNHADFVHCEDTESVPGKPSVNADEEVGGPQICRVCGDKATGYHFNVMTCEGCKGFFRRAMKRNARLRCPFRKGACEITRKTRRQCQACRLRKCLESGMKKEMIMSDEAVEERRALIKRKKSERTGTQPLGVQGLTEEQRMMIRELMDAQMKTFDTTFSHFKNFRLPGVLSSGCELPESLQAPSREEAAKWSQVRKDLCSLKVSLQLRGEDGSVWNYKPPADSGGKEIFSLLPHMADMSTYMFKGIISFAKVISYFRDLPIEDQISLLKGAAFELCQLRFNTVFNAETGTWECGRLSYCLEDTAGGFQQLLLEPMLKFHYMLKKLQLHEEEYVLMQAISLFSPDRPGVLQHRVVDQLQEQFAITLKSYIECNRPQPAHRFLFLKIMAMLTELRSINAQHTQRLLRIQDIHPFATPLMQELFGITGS
Summary of the method: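 After plating in 5% charcoal-stripped FBS and a 5 hr rest, PXR-Luc HepG2 cells received compounds in DMSO. Following 24 hr at 37 C, ONE-Glo was added and light output read.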

[14] = biological target: Nuclear receptor subfamily 1 group I member 2 (Rattus norvegicus) (UniProt Q9R1A7); test: Rat pregnane X receptor (rPXR) activation by small molecules, qHTS assay (AID 1346983); settings: rPXR luciferase reporter cells, One-Glo luminescence, 24 h; max activation: stronger effect = higher value; also: nearly all actives have a fitted effect of over 20% in size
Nuclear receptor subfamily 1 group I member 2 (Rattus norvegicus), sequence (Q9R1A7 whole entry, looked up): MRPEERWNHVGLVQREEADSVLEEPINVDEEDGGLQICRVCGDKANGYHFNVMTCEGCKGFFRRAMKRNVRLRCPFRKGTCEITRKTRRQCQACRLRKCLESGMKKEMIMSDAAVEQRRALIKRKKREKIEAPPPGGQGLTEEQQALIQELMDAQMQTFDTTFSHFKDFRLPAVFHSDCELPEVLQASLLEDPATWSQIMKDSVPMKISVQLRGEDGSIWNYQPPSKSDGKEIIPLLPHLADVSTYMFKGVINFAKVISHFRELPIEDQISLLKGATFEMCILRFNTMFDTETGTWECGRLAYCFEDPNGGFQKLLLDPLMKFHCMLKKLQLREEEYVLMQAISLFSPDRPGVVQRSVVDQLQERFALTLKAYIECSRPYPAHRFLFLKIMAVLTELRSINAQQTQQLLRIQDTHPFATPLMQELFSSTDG
Summary of the method: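 Cell-based rPXR activation assay: rPXR cells, 2,000 per well, rested 5hr at 37 C, then exposed to compounds in DMSO for 24 hr at 37 C. Luciferase activity read by One-Glo luminescence after 30 min at room temperature.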

[15] = biological target: Nuclear receptor subfamily 1 group I member 2 (Homo sapiens) (UniProt O75469); test: CYP3A4 induction through human pregnane X receptor (PXR) by small molecules, qHTS assay (AID 1346984); also: nearly all actives have a fitted effect of over 40% in size
Summary of the method: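 Human PXR activation is tracked via CYP3A4 promoter-luciferase in DPX-2 (HepG2) cells. Compounds treat cells for 24hr at 37C, and luminescence is read after One-Glo.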

[16] = biological target: Nuclear receptor subfamily 1 group I member 2 (Homo sapiens) (UniProt O75469); test: Human pregnane X receptor (PXR) activation by small molecules, qHTS assay (AID 1346985); also: nearly all actives have a fitted effect of over 40% in size
Summary of the method: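 DPX-2 cells (HepG2 co-transfected with a PXR response element and a CYP3A4-promoter luciferase construct) were seeded at 2,000 per well, rested 5 hr at 37C, then exposed to DMSO-dissolved compounds for 24 hr. Activation was read as luciferase luminescence.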

[17] = Caspase-3/7 induction in CHO-K1 cells by small molecules, qHTS assay (AID 1346980); also: nearly all actives have a fitted effect of over 15% in size
Summary of the method: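 Wild-type CHO-K1 cells exposed to compounds for 17hr at 37 C, 5% CO2. Caspase-3/7 activity then measured by Caspase-Glo 3/7 luminescence after 30min at room temperature.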

[18] = biological target: Acetylcholinesterase (Homo sapiens) (UniProt P22303); test: Acetylcholinesterase (AChE) small molecule antagonists: colormetric cell-based qHTS assay (AID 1347395; calls by dose curve; also: nearly all actives have a fitted effect of over 30% in size; also: potency is read from the fitted curve at half-maximal effect)
Acetylcholinesterase (Homo sapiens), sequence (P22303 whole entry, looked up): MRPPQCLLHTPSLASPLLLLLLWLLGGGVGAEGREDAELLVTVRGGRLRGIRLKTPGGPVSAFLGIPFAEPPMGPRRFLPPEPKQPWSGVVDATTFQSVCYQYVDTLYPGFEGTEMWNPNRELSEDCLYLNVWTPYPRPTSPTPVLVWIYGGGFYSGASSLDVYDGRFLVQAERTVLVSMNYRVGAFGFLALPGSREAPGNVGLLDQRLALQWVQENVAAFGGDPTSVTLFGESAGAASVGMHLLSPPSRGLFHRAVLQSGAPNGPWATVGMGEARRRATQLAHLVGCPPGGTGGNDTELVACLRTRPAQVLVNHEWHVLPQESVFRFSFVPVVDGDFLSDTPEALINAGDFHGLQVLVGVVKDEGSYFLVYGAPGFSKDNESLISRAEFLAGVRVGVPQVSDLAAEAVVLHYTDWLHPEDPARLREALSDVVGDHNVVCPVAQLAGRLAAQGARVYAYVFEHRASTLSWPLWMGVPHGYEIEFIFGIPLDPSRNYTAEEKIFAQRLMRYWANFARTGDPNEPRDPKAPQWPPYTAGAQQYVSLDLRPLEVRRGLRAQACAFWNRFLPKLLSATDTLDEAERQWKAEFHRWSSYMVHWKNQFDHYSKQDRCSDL
Summary of the method: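 After overnight attachment at 37 C, SH-SY5Y cells get 30 min compound exposure; detection cocktail (acetylthiocholine, DTNB) then incubates 90 min at 37 C, and absorbance reflects AChE-generated thiocholine.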

[19] = biological target: Progesterone receptor (Homo sapiens) (UniProt P06401); test: qHTS assay to identify small molecule antagonists of the progesterone receptor (PR) signaling pathway (AID 1346795; active = well fitted inhibition curve with a large enough effect in the signal ratio in the repeat runs, not every such curve was filed as active; the % refers to the signal ratio; also: potency is read from the fitted curve at half-maximal effect)
Summary of the method: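 Stimulus R5020 at 1 nM final; cells HEK293T PR-UAS-bla; medium with 2% charcoal-stripped FBS; compound exposure 16 hr at 37C, 5% CO2; detection by FRET beta-lactamase substrate, 2 hr, room temperature.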

[20] = Caspase-3/7 induction in HepG2 cells by small molecules, qHTS cell viability counter screen (AID 1346981); also: nearly all actives have a fitted effect of over 30% in size; also: potency is read from the fitted curve at half-maximal effect
Summary of the method: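 The parent HepG2 line is plated at 2,000 cells per well and rested 5 hr before compound pinning from DMSO stocks. Following a 16-hr treatment at 37 C, a fluorogenic live-cell substrate (CellTiter-Fluor) reports viability after 1 hr.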

Row | SMILES | Potency [1] | Potency [2] | Potency [3] | Potency [4] | Potency [5] | Potency [6] | outcome [7] | Potency [8] | Potency [9] | Potency [10] | Potency [11] | Potency [12] | Potency [13] | max activation [14] | Potency [15] | Potency [16] | Potency [17] | Potency [18] | Potency [19] | Potency [20]
1 | CC(Cc1ccc(O)cc1)NCC(O)c1cc(O)cc(O)c1 (stereo not given) | inactive | inactive | inactive | inactive | inactive | inactive | inactive | inactive | inactive | inactive | inactive | inactive | inactive | -1.7% | inactive | inactive |  |  |  | 
2 | CCC(C)Nc1c([N+](=O)[O-])cc(C(C)(C)C)cc1[N+](=O)[O-] (stereo not given) | inactive | inactive | inactive | inactive | inactive | inactive | inactive | inactive | inactive | inactive | inactive |  | 24.3 µM (active) |  |  |  | inactive | inactive |  | 
3 | CNC(=O)Oc1cc(C)cc(C(C)C)c1 | inactive | inactive |  |  | inactive | inactive | inactive |  | inactive |  | inactive |  |  |  |  |  |  | 0.633 µM (active) | inactive | inactive
4 | CC(C)=CC1C(C(=O)OC(C#N)c2cccc(Oc3ccccc3)c2)C1(C)C (stereo not given) | inactive | inactive | inactive | inactive | inactive | inactive | inactive |  | inactive |  |  |  | 17.2 µM (active) |  |  |  | inactive | inactive |  | inactive
5 | CNC(=O)/C=C(\C)OP(=O)(OC)OC | inactive | inactive | inactive | inactive | inactive | inactive | inactive | inactive | inactive |  | inactive | inactive | inactive |  |  |  |  | 39.9 µM (active) |  | inactive
6 | CO/N=C(/C1=NOCCO1)c1ccccc1Oc1ncnc(Oc2ccccc2Cl)c1F | 27.3 µM (active) | inactive |  |  |  | inactive | inactive | inactive | inactive | 9.68 µM (active) | inactive | 1.72 µM (active) | 27.3 µM (active) |  |  |  |  | inactive | 27.3 µM (active) | 30.6 µM (active)
7 | C=CCOC(=O)c1ccccc1N | inactive | inactive | inactive | inactive | inactive | inactive | inactive |  |  | inactive | inactive | inactive | inactive |  |  |  | inactive | inactive |  | 
8 | CSC1=N[C@@](C)(c2ccccc2)C(=O)N1Nc1ccccc1 | 54.5 µM (active) | inactive |  |  |  | inactive | inactive | inactive | inactive |  | inactive | 8.63 µM (active) |  |  |  |  |  | inactive | 43.3 µM (active) | 
9 | O=c1c2ccccc2c(=O)c2c1cc(Cl)c1[nH]c3c([nH]c12)c(Cl)cc1c(=O)c2ccccc2c(=O)c13 | inactive | inactive | inactive | inactive | inactive | inactive | inactive | inactive | inactive | inactive |  | inactive | inactive |  |  |  | inactive | inactive |  | inactive
10 | [Cl-].[Cl-].[Sn+2] | inactive | inactive | inactive | inactive | inactive | inactive | inactive |  |  | inactive | inactive | inactive |  |  |  |  | inactive |  |  | inactive
11 | OCC(Br)CBr (stereo not given) | inactive | inactive | inactive | inactive | inactive | inactive | inactive |  |  | inactive | inactive | inactive | inactive |  |  |  |  | inactive |  | inactive
12 | Clc1ccc(C(Cl)(Cl)Cl)cc1Cl | inactive | inactive | inactive | inactive | inactive | inactive | inactive | inactive | inactive | inactive |  |  | 30 µM (active) |  |  |  | inactive | inactive |  | 
13 | COc1ccc2c3c1O[C@H]1[C@H](O)CC[C@H]4[C@@H](C2)N(C)CC[C@@]341 | inactive | inactive |  |  | inactive | inactive | inactive |  | inactive | inactive | inactive | inactive |  |  |  |  | inactive | inactive | inactive | inactive
14 | CCCN | inactive | inactive | inactive | inactive | inactive | inactive | inactive |  |  | inactive |  | inactive | inactive |  |  |  |  | inactive |  | inactive
